Assay outcomes from PubChem.
In the library only some 4.6% were active in any assay of this set; here they are far more common.
SKKanGAS inh: SKKanGAS growth inhibition. S. pyogenes SKKanGAS, kanamycin growth, BacTiter-Glo, 6 h. inhibition, % at 7.5 µM. actives 1.3% (n = 300,000);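 active = mean replicate score, as percent of positive control median, at least 50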;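 note: strain carries kanamycin resistance gene driven by streptokinase promoter and grows in 40 µg/ml kanamycin; loss of luminescence reflects streptokinase promoter inhibition or plain growth inhibition; 0% = median of DMSO wells and 100% = positive control at its reference dose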
tim23-1 inh: growth inhibitors of tim23-1 mutant yeast. inhibition, % at 20 µM. actives 1.3% (n = 330,000). S. cerevisiae tim23-1 growth, BacTiter-Glo luminescence, 24 h. AID 463212;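 active = growth inhibition of the mutant yeast at or above 50%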;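 note: temperature-sensitive mutant grown at 25 °C; plate controls were DMSO-treated mutant yeast for no effect and medium wells lacking yeast for full effect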
tim10-1 inh: tim10-1 yeast growth inhibition. inhibition, % at 20 µM. actives 2.2% (n = 330,000). S. cerevisiae tim10-1 ts strain growth, BacTiter-Glo, 24 h;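 active = inhibition of at least 40%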;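 note: mutant grown at 25 °C; 0% = DMSO wells with yeast and 100% = wells holding no yeast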
NLRP3 yeast inh: blocks the NALP3 inflammasome reconstituted in yeast; Yeast reconstituted NLRP3/ASC/caspase-1, beta-gal luminescence, 24 h; inhibition, % at 10 µM; actives 0.39% (n = 330,000); AID 2825;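 active = inhibition of 50% or more; inactive = inhibition below 50%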;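 note: plate controls were induced DMSO wells for no effect and uninduced yeast grown without galactose for full effect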
TIM10 inh: TIM10 yeast growth inhibition | actives 1.4% (n = 330,000) | S. cerevisiae TIM10 strain growth, BacTiter-Glo luminescence, 24 h | inhibition, % at 10 µM;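 active = inhibition of 40% or more at the single tested concentration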;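 note: wild-type TIM10 isogenic control strain grown at permissive 25 °C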
tim10-1 confirm: tim10-1 yeast growth inhibition, confirmed; shares compounds with tim10-1 inh; S. cerevisiae tim10-1 ts strain growth, BacTiter-Glo, 24 h; inhibition, % at 20 µM; actives 56% (n = 7,400);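 active = inhibition of yeast growth at or above a set limit in either of two repeat tests at 20 µM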;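 note: tim10-1 mutant grown at permissive 25 °C to find synthetic lethal compounds; 0% = DMSO yeast wells and 100% = medium wells without yeast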
An asterisk follows results filed as active; nt = no result shown.

SMILES	SKKanGAS inh	tim23-1 inh	tim10-1 inh	NLRP3 yeast inh	TIM10 inh	tim10-1 confirm
CCc1c(C)nc(SCC(=O)CC(=O)OC(C)C)c(C#N)c1C	2.5	41.6	44.1*	15.4	26.8	31.1
COc1cc(Nc2nc3ccccc3nc2NS(=O)(=O)c2ccc([N+](=O)[O-])cc2)cc(OC)c1OC	24.0	37.9	45.8*	8.9	22.2	34.6*
COc1ccc(CNc2cccc3[nH]c(C(F)(F)F)nc23)cc1	22.5	40.2	43.2*	20.8	28.8	24.9
CCn1nc(C)c(C(=O)Nc2cc(Oc3cc(C)cc(C)c3)cc([N+](=O)[O-])c2)c1C	30.5	42.4	42.7*	-15.8	34.7	38.8*
CC(=O)c1sc(N/N=C2\CC3CC2C(C)C3(C)C)nc1C (configuration not stated)	8.8	19.6	45.1*	14.8	18.3	28.5
COc1ccc(C(=O)N/C(=C\c2ccccc2)C(=O)Nc2ccccc2C(=O)O)cc1	-1.1	11.8	12.3	5.0	10.5	nt
C/C(N)=C(/C#N)C(=O)COC(=O)c1ccc(OCC2CCCO2)cc1 (configuration not stated)	1.7	12.7	9.5	14.0	3.4	nt
O=C(NC(=S)Nc1ccccc1Br)C1CCCC1	25.3	47.8	38.7	29.6	39.0	nt
O=C(CCSc1ccc(F)cc1)NNC(=O)c1ccc([N+](=O)[O-])cc1	nt	-2.3	-10.7	5.4	2.0	nt
O=C(c1ccccc1)c1sc(N2CCCCCC2)nc1-c1ccccc1	10.5	35.6	43.0*	5.5	17.8	16.5
Cc1cc(OCCN2CCN(S(=O)(=O)c3ccccc3F)CC2)ccc1C(C)C	nt	26.4	42.6*	19.4	20.5	26.1
COc1cc(NC(=O)C2=C(N3CCOCC3)/C(=C/c3ccc(Cl)cc3)CC2)cc(OC)c1OC	10.1	30.7	44.0*	8.8	19.6	44.3*
C=CCN=c1scc(-c2ccc(F)cc2)n1/N=C/c1ccccn1	-2.0	26.7	40.6*	-7.1	35.0	14.0
CCc1ccc(/C=C2\Oc3cc(OS(C)(=O)=O)ccc3C2=O)cc1	13.0	25.1	40.4*	30.7	10.8	26.1
Cc1c(C(=O)Nc2ccc(C(=O)Nc3ccccc3)cc2)cccc1[N+](=O)[O-]	-1.8	-2.4	-14.7	0.5	5.6	nt
Cc1cc(C)c(C)c(S(=O)(=O)Nc2cccc(S(=O)(=O)Nc3ccccc3C(=O)O)c2)c1C	nt	4.4	-4.9	9.4	11.8	nt
CCOc1ccccc1N1CCN(C(=O)Nc2ccc(F)c(Cl)c2)CC1	29.5	47.5	47.9*	30.1	37.0	40.0*
O=C(COC(=O)c1cc(Cl)ccc1[N+](=O)[O-])Nc1cccc2ccccc12	8.1	32.3	46.6*	12.4	38.1	33.5*
CCOC(=O)N1CCN(C(=O)CCCn2nnnc2CN2CCC(C)CC2)CC1	3.3	-2.4	5.4	8.0	12.2	nt
COC(=O)/C=C/C(=O)Nc1cccc(C(F)(F)F)c1	0.8	40.8	47.4*	34.7	31.6	50.9*
CC(C)c1nnc(NC(=O)CCC(=O)N2CCC(Cc3ccccc3)CC2)s1	-11.0	19.5	29.2	3.4	9.8	nt
COc1ccc(C2CC(=O)c3cnc(Nc4cc(C)cc(C)c4)nc3C2)cc1 (configuration not stated)	2.2	30.2	46.4*	13.5	36.4	26.6
Cc1c(NC(=O)/C(C#N)=C/c2ccc(-c3ccc(Cl)c(Cl)c3)o2)c(=O)n(-c2ccccc2)n1C	1.0	29.5	42.5*	21.3	33.5	28.4*
NC(=O)CC(NC(=O)c1ccccc1)c1ccc(N2CCN(c3ccccc3)CC2)c([N+](=O)[O-])c1 (configuration not stated)	-1.2	-10.7	-12.8	5.1	-2.2	nt
FC(F)(F)c1cccc(N2CCN(c3ccc4nnc(-c5ccccc5)n4n3)CC2)c1	-7.0	19.9	48.5*	6.1	30.8	21.0
SMILES	SKKanGAS inh	tim23-1 inh	tim10-1 inh	NLRP3 yeast inh	TIM10 inh	tim10-1 confirm
S=C(c1ccc(-c2ccc(Cl)cc2)o1)N1CCCCC1	-20.0	10.1	22.1	6.0	6.0	nt
Cc1ccc(-c2nc3cccnc3s2)cc1NS(C)(=O)=O	-0.9	13.4	43.7*	7.2	2.5	-6.6
CCOc1ccc(Nc2ncnc3c2cnn3Cc2ccccc2)cc1	-3.2	38.5	41.0*	8.9	24.9	36.9*
Cn1c(SCC(=O)Nc2ccc(C(=O)O)cc2)nc2scc(-c3ccccc3Cl)c2c1=O	nt	-0.7	-2.3	3.7	1.4	nt
CCOC(=O)c1c(NC(=O)CSc2nc3ccc(OC)cc3[nH]2)sc2c1CC(C)(C)NC2(C)C	-1.1	-2.4	1.5	0.2	-5.2	nt
OC(COC(c1ccc(Cl)cc1)c1ccc(Cl)cc1)CN1CCc2ccccc2C1 (configuration not stated)	16.9	17.8	43.7*	31.0	30.9	-3.2
Cc1[nH]cnc1CSCc1ccc(Cl)cc1	2.3	-7.0	7.2	-1.3	3.5	nt
O=C(Cn1cnc2c(NCc3ccccc3)ncnc21)NCCCN1CCCC1=O	nt	33.3	7.4	nt	-16.4	nt
CCOc1cc(/C=C2\SC(=S)N(N3CCOCC3)C2=O)ccc1O	2.4	10.4	14.5	10.5	3.8	nt
O=C1CCC(C(=O)N2CCCO2)CN1Cc1cccc(C(F)(F)F)c1 (configuration not stated)	-2.3	-9.3	12.7	12.6	-8.2	nt
COc1cc(/C=C2\SC(=S)N(Nc3ccccc3)C2=O)ccc1O	26.6	28.8	51.1*	-15.5	30.6	20.1
N#Cc1ccc(CN2CCN(CC(=O)NCCc3ccc(Cl)cc3Cl)CC2)cc1	-2.2	11.0	5.2	9.0	3.7	nt
CCOC(=O)c1sc2ncn(CC(=O)Nc3cc(C)on3)c(=O)c2c1C	nt	12.2	0.9	-4.7	8.8	nt
CS(=O)(=O)c1ccccc1-c1nc(-c2ccc(C(F)(F)F)cc2)no1	-15.3	44.4	40.1*	20.1	28.3	20.4
COc1ccc(/C=N/Nc2cn[nH]c(=O)c2Cl)cc1	21.6	20.2	41.7*	-1.7	32.0	8.8
COc1cc2ncc(S(=O)(=O)c3ccccc3)c(N3CCCC(C)C3)c2cc1OC (configuration not stated)	43.8	28.3	17.8	17.5	36.9	nt
CC(C)(C)c1csc(SCC(=O)Nc2ccc(Cl)cn2)n1	-6.3	38.1	42.6*	28.2	23.0	30.4
CC1(C)C[C@@H](O)CC2(C1)C[C@]1(C)CC(O)[C@H]2C(C)(C)C1 (some centres not stated)	3.3	27.9	24.3	9.8	27.0	nt
COc1ccc(-c2cc(C3CCN(C(=O)OC(C)(C)C)CC3)[nH]n2)cc1	3.9	39.5	44.5*	4.8	34.4	38.9*
COc1cc(OC)cc(C(=O)N[C@H](C(=O)OCC(=O)Nc2ccc(C(C)C)cc2)C(C)C)c1	4.8	21.5	22.7	-2.1	29.6	nt
O=C(N/N=C/C=C/c1ccco1)c1cnccn1	-1.8	-6.4	-18.1	27.8	5.5	nt
O=c1c2c(nc3n1CCCCC3)-c1ccccc1CC21CCCC1	33.9	36.3	36.2	-4.2	15.7	nt
